# Compound activity as filed in PubChem BioAssay.
# Hits are enriched below; roughly 1.6% of the tested compounds scored in any of these assays.
# PERK inhibitor: blocks human PERK kinase; Q9NZJ5; CHO PERK-DD fusion, SEAP luminescence translation reporter; inhibition, % at 5.6 µM; hit rate 0.17% among 220,000;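 active = inhibition above the mean inhibition of all tested compounds plus 3 SD, set separately per screening campaign, cut at about 2.9% in these data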;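 note: PERK kinase domain activated by AP20187 dimerizer at 100 nM; 0% = DMSO with dimerizer and 100% = rapamycin at 8.4 µM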
# Target sequence (Q9NZJ5 whole entry, looked up, the tested form may be a part): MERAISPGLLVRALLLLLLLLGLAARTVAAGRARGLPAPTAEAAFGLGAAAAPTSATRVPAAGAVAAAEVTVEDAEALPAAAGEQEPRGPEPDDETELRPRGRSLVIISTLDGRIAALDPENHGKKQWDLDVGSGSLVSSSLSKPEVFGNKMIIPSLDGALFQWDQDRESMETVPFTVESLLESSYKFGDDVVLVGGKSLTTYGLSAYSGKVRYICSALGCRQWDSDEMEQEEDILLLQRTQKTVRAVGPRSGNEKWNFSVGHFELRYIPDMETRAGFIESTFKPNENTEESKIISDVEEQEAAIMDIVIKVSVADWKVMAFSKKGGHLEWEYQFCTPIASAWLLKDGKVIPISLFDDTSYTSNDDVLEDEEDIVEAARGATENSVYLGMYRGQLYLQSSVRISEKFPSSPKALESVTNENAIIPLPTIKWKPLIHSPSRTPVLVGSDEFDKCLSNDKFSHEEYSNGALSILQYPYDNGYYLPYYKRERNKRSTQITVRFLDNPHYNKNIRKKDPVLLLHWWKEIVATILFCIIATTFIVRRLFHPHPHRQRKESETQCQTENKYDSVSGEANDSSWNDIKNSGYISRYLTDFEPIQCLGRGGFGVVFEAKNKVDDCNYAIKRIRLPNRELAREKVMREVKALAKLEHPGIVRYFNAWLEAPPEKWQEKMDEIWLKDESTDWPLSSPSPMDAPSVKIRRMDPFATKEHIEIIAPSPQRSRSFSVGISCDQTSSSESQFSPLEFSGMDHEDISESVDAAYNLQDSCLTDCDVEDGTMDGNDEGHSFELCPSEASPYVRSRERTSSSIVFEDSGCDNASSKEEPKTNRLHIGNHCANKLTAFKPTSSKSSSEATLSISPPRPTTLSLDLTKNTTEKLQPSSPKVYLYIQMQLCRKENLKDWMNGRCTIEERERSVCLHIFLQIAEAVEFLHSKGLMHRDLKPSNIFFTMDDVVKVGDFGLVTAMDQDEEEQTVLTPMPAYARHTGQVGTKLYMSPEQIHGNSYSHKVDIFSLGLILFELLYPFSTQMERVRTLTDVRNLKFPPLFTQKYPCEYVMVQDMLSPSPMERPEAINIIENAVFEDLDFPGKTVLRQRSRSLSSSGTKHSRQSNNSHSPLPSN
# eIF4H inh: inhibitors of RNA binding by human eIF4H; Q15056; inhibition, % at 35 µM; AID 2012; hit rate 0.94% among 290,000; eIF4H fluorescence polarization binding assay;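 note: calls also rest on retests at 20 µM and on dose response follow-up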
# eIF4E-4G inh: blocks eIF4E binding to eIF4G; P63073+Q04637; TR-FRET eIF4E-eIF4GI(517-606) binding, 2 h; inhibition, % at 21.7 µM; hit rate 0.37% among 220,000; AID 782;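 active = inhibition above about 30%, limit read from the data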;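 note: 0% = full FRET control wells and 100% = background wells lacking eIF4GI fragment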
# PABP FP inh: PABP-poly(A) binding inhibition; calls only at 35 µM; PABP-poly(A) RNA binding, fluorescence polarization; P11940; hit rate 1% among 290,000;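 note: calls also rest on retests at 20 µM and on dose response follow-up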
# PABP1 MLLE inh: blocks PAM2 peptide binding to the PABP1 MLLE domain; GST-MLLE / FITC-PAM2 fluorescence polarization; P11940; AID 588489; inhibition, % at 20 µM; hit rate 0.36% among 360,000; in the data active = inhibition above about 35%, passing the limit was not always enough;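 note: plate controls were DMSO wells with GST-MLLE for no effect and wells lacking GST-MLLE protein for full effect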
# * hit, by the source's call; i = inactive; ? = inconclusive; / = no result shown; + = active, no number; [ ] = remark or other dose. Unless noted, the rule behind the calls is not given here.
SMILES,PERK inhibitor,eIF4H inh,eIF4E-4G inh,PABP FP inh,PABP1 MLLE inh
CC(=O)c1ccc2c(c1)C1C=CCC1C(c1ccc(S(=O)(=O)N3CCOCC3)cc1)N2 (centres undefined),0,18,-1,i,24
COc1ccc(Nc2nnc(C)c(=O)[nH]2)c(OC)c1,4.2*,-10,5,i,-9
CCCCNC(=O)c1cccnc1SCC(=O)Nc1ccccc1OC,0,-10,-2,i,7
CN(C)c1ccc(Cl)cc1N,0,69*,5,i,-1
COC(=O)c1cc(C(=O)Nc2ccc(S(=O)(=O)NC(C)(C)C)cc2)cc([N+](=O)[O-])c1,1,-11,0,i,5
O=C(NCc1ccccn1)/C(=C/c1ccco1)NC(=O)c1ccccc1,2,82*,4,+,-3
CCOC(=O)C(=O)N/N=C/c1ccc(F)cc1,0,-12,4,i,-4
O=c1c2ccccc2[nH]c(=S)n1CC1CCCO1 (centres undefined),1,/,/,/,-49
CCOC(=O)c1cc(OC(C)=O)c2ccc(OC)c(OC)c2c1,/,/,/,/,11
Cc1ccc(C)c(NC(=O)CSc2sc3c(O)cc(=O)[nH]c3c2C#N)c1,/,9,/,i,-14
O=C(CSc1ccccn1)N/N=C/c1ccccc1[N+](=O)[O-],0,+,21,+,-5
CC(C)(C)c1ccc(C(=O)COC(=O)CN2C(=O)NC3(CCCC3)C2=O)cc1,/,2,/,i,-4
CC[N+]1(CC(O)COC2CC(C)CC(C)(C)C2)CCOCC1 (centres undefined),1,-2,-9,+,-114
O=C(NC(=S)Nc1nc(-c2ccccc2)cs1)c1cncc(Br)c1,1,-12,-3,i,45*
Cc1c(Cl)cccc1NC(=S)NCCc1ccc(S(N)(=O)=O)cc1,0,3,2,i,42*
CCCOC(=O)c1ccc(OCC(O)CN2CCN(C(=O)c3ccccc3)CC2)cc1 (centres undefined),0,-4,34*,i,-6
COc1ccccc1NC(=O)CCc1nnc2ccc(N3CCC4(CC3)OCCO4)nn12,/,0,/,i,15
Cc1cccc(OCC(O)CN2CC3(C)CC2CC(C)(C)C3)c1 (centres undefined),1,-3,-4,i,2
CCCCC1OC23CCCCC2C(C#N)(C#N)C1(C#N)C(=N)O3 (centres undefined),1,?,-4,i,23
O=C(O)c1ccc(NCc2cccc(Br)c2)cc1,1,+,-1,+,-1
COc1cc(/C=C(/C#N)c2nc(-c3cc4ccccc4oc3=O)cs2)cc([N+](=O)[O-])c1O,2,37,62*,i,/
COC(=O)C1=C(C)NC(=O)/C1=C\c1cc(C)n(-c2ccccc2)c1C,0,63,-1,i,-6
Cc1ccc(C(=O)Nc2ccccc2N2CCCC2)cc1,/,83*,/,+,-1
CC1CN(S(=O)(=O)c2ccc(C(=O)OCc3ccc(C#N)cc3)cc2)CC(C)O1 (centres undefined),/,/,/,/,7
O=C(CSc1nccn1Cc1ccccc1)Nc1ccccc1,/,-2,/,i,-5
SMILES,PERK inhibitor,eIF4H inh,eIF4E-4G inh,PABP FP inh,PABP1 MLLE inh
CCCCn1c(=N)n(CC(=O)c2ccc(OC)cc2)c2ccccc21,-1,2,83*,i,/
O=[N+]([O-])c1cc2cccnc2c2ncccc12,1,-8,1,i,-8
O=C(C=Cc1ccccc1)c1cccs1,/,/,/,/,0
OCC(O)CNC(=S)NC1CCCCC1 (centres undefined),1,4,-1,i,42*
Cc1ccc(/C=C/C(=O)Nc2nn[nH]n2)o1,1,38,3,i,36*
Cn1c(SCC(=O)NC2CCS(=O)(=O)C2)nnc1-c1ccco1 (centres undefined),/,/,/,/,10
COCCSc1ccccc1C(=O)Nc1cc(C)on1,0,-1,52*,i,12
Cn1cc([N+](=O)[O-])c(C(=O)NCc2ccco2)n1,3.8*,-15,3,i,11
CCOc1ccccc1N(CC(=O)NCCSc1ccccc1)S(C)(=O)=O,0,-3,-1,i,9
CCOc1ccc(S(=O)(=O)N2CCCCC2)cc1NC(=O)Cc1ccsc1,/,/,/,/,-6
COc1ccc(S(=O)(=O)CCC(=O)N2c3ccccc3CC2C)cc1 (centres undefined),-1,-7,4,i,0
CC=CCn1c(SCc2ccccc2)nc2c1c(=O)[nH]c(=O)n2C,/,/,/,/,43*
Cc1cc(N2CCCCC2)nc(NCc2ccccc2)n1,0,4,67*,i,-1
CC(=O)c1ccc(-c2ccc(C(=O)NC3CCCCCC3)o2)cc1,0,-2,-1,i,5
COc1cc(OC)cc(C(=O)NCc2ccc3[nH]c(C)cc3c2)c1,0,2,-5,i,7
CCOC(=O)COn1c(=O)c(-c2ccc(F)cc2)[n+]([O-])c2ccccc21,/,-8,/,i,-13
CCOc1ccc(NC(=S)NC(=O)c2c(Br)cnn2C)c([N+](=O)[O-])c1,1,5,5,i,19
O=C1c2sccc2-c2cccc3cccc1c23,/,/,/,/,67*
C=CCn1c(SCC(=O)NC2CCS(=O)(=O)C2)nc2scc(C3CC3)c2c1=O (centres undefined),0,-5,-14,i,-25
CC[n+]1ccc2cc(OC)c(OC)cc2c1Cc1ccc(OC)c(OC)c1,0,6,-2,+,-13
O=C(CCNC(=O)Cn1ccc2ccccc2c1=O)NCCc1ccc(Cl)cc1,0,0,3,i,5
COc1ccc(CCN2C(=O)NC(NC(=O)C(C)(C)C)(C(F)(F)F)C2=O)cc1OC (centres undefined),-1,4,-21,i,5
OC(c1ccc(F)cc1)c1nc(-c2cnc3ccccc3c2)cs1 (centres undefined),/,/,/,/,4
COc1ccc(CNS(=O)(=O)c2cn(C)c(=O)n(C)c2=O)cc1,/,-2,/,i,7
CCC(C)(C)n1nnnc1CN(Cc1ccco1)Cc1cc2cc3c(cc2[nH]c1=O)OCO3,0,-3,/,i,40*
SMILES,PERK inhibitor,eIF4H inh,eIF4E-4G inh,PABP FP inh,PABP1 MLLE inh
CC(=O)Nc1ccc(S(=O)(=O)Nc2cccc(-n3cnnn3)c2)cc1,/,2,/,i,-5
C=CCc1cccc(/C=N/c2ncccc2O)c1O,-1,70*,-1,+,1
O=c1[nH]nnc2c1ncn2C1OC(CO)C(O)C1O (centres undefined),/,/,/,/,-4
COc1ccc(S(=O)(=O)N(C(=O)C(C)C)c2ccc3oc(=O)sc3c2)cc1,-1,-7,-3,i,38*
CN(C)CCCN1C(=O)c2cccc3c(Br)ccc(c23)C1=O,0,31,-5,i,57*
COc1ccc(NC2=NCCC(=O)N2Cc2cccs2)cc1,1,-3,-2,i,-1
S=c1[nH]nc(-c2ccncc2)n1/N=C/C=C/c1ccco1,0,96*,14,+,-1
CCc1ccc(C(=O)NC(=S)Nc2ccc(N3CCOCC3)cc2)cc1,1,-1,-3,i,40*
Cc1cccc(CNC(=O)c2ccc3nc(Cc4ccccc4F)oc3c2)n1,/,2,/,i,4
N#CC1=C(N)C(C#N)(C#N)C(c2cccnc2)C2CC(c3ccccc3)CC=C12 (centres undefined),0,?,-5,+,63
